The results in this text go back to PubChem BioAssay AID463173 (ICCB-Longwood Screening Facility, Harvard Medical School, 2010).

Screen size: about 52,000 compounds; about 4,300 (8.3%) were called active. This is one part of a sample in which actives are shown more often than they occur. Cut-off read from the data, not from the text of the source: active = survival mostly below about 52% (no sharp cut-off); inactive = mostly above about 56%.

The assay has as its system DeltatarO mutant. In words: growth inhibition of S. aureus wild type versus tarO mutant, primary screen, teichoic acid synthesis inhibitors, RN4220, OD600 (AID 463173). As to conditions: OD600, 18 h, hits give low values, screened at 18.75 µg/mL (by protocol).
With `COc1cc(-c2nc(Cn3nnc(C(=O)Nc4ccccc4C)c3C)c(C)o2)cc(OC)c1OC`, the survival was 58% (inactive). As for `Cc1cc2nn(-c3ccc(F)cc3)nc2cc1NC(=O)c1cccc2ccccc12`, the figure is 68% (inactive); as for `CN(Cc1ccccc1)S(=O)(=O)c1ccc(F)c(C(=O)Nc2cccc(Cl)c2Cl)c1`, 134% (inactive); as for `COc1cccc(-c2noc(-c3cc4ccccc4oc3=O)n2)c1OC`, 102% (inactive). In the case of `COc1cccc(CNC(=O)CCc2nnc3n(CC(C)C)c(=O)c4ccccc4n23)c1` it was 85% (inactive). As for `Cc1cc(C)c(NC(=O)CSc2nncn3c2cc2oc(C)cc23)c(C)c1`, the figure is 65% (inactive); as for `COc1cc(NC(=O)Cn2ccn(Cc3ccccc3OC)c(=O)c2=O)cc(OC)c1`, 52% (inactive); as for `CC(C)Cc1nn2c(=O)cc(COC(=O)c3ccccc3NC(=O)c3ccccc3)nc2s1`, 117% (inactive). As for `CCOC(=O)c1ccccc1NC(=O)CSc1ccc(-c2sc(C)nc2C)nn1`, the survival was 91% (inactive). For the compound `Cc1ccc(C)c(NC(=O)CSc2nc(-c3ccccc3Cl)nc3c2Cc2c(CO)cnc(C)c2O3)c1`, the survival is 118% (inactive).

With `CCC(O)c1nc2ccccc2n1Cc1cc(C)ccc1C` (stereo not drawn), the survival is 86% (inactive). In the case of `Cc1nnc(SCc2ccccc2Cl)c2cc3occc3n12` it was 74% (inactive); in that of `Cc1cccc(C)c1OCC(=O)NCC1(N(C)C)CCCCC1`, 86% (inactive); in that of `CCc1ccc(OCC(=O)Nc2ccc3c(c2)c2ccccc2n3CC)c(Br)c1`, 6% (active). In the case of `CCOc1ccccc1NC(c1nnc(-c2ccccc2)o1)c1ccc(F)cc1Cl` (stereo not drawn) it was 1% (active); in that of `O=C(Nc1ccc(C(=O)OCc2cc(=O)n3c4c(sc3n2)CCCC4)cc1)c1ccc(Cl)cc1`, 92% (inactive). In the case of `COC(=O)c1ccccc1NC(=O)c1ccc2c(c1)CCN2S(=O)(=O)c1ccc(Cl)cc1` it was 69% (inactive); in that of `COc1ccc(CCNC(=O)c2cc3c(s2)-c2c(C)cccc2OC3)c(OC)c1`, 85% (inactive); in that of `O=C(Nc1ccc(Cl)cc1)N1CCC(c2ccccc2)C1` (stereo not drawn), 67% (inactive).

With `CCOc1ccc(-c2nnc(Nc3ccc(S(N)(=O)=O)cc3)c3ccccc23)cc1`, the survival was 56% (inactive). As for `CCOc1ccccc1N(CC)C(=O)Nc1cn(C)c(=O)c2ccccc12`, the figure is 94% (inactive). In the case of `CCCCc1ccc(C(=O)Nc2ccc3nc(N(CC)CC)cc(C)c3c2)cc1` it was 109% (inactive); in that of `Cc1cccc(NC(=O)c2ccc(-n3c(C)nnc3C)cc2)c1`, 88% (inactive); in that of `CCc1ccc(NC(=O)c2cc(-c3cccs3)on2)cc1`, 161% (inactive). In the case of `Cc1cc(C(=O)Nc2c(C)nn(Cc3ccc(F)cc3)c2C)no1` it was 156% (inactive); in that of `COc1ccc(Cn2c(=O)c3oc4ccccc4c3n(Cc3cccc(C(F)(F)F)c3)c2=O)cc1`, 73% (inactive); in that of `Cc1ccc(Cn2c(=O)n(CCc3ccc(Cl)cc3)c(=O)c3ccccc32)cc1`, 42% (active). Turning to `COc1ccc(CNC(=O)CCC2N=C3c4ccccc4N=C(SCc4ccccc4F)N3C2=O)cc1` (stereo not drawn), the survival is 37% (active). In the case of `O=C(NCCc1ccccc1)c1ccc2c(c1)N(Cc1c(F)cccc1Cl)C(=O)CS2` it was 54% (inactive); in that of `COc1cc(-c2nnc(SCC(=O)N3CCCc4ccccc43)o2)cc(OC)c1OC`, 66% (inactive).

Regarding `COc1ccc(CCNC(=O)c2cc(-c3ccc(C)c(C)c3)nc3ccccc23)cc1OC`, the survival was 120% (inactive).

As to `CCc1ccc2oc(-c3cccc(NC(=O)C(C)(C)Oc4ccc(Br)cc4)c3)nc2c1`, the survival is 36% (active).

As to `CC1CCc2c(sc(NC(=O)COc3ccccc3C(C)(C)C)c2C#N)C1` (stereo not drawn), the survival was 67% (inactive). For `CC(C)(C)OC(=O)N1CCC(c2c(C(=O)N3CCN(c4ncccn4)CC3)cnn2-c2ccc(F)cc2)CC1`, the survival was 17% (active). As for `Cc1ccc(C)c(N2CCN(CCCNC(=O)c3ccc4nc(N5CCC(C)CC5)sc4c3)CC2)c1`, the figure is 4% (active); as for `O=C(NCc1cccc(F)c1)c1ccc(CS(=O)c2ccccc2Cl)o1` (stereo not drawn), 68% (inactive). As for `COc1ccc(C)cc1NC(=O)N1CCN(c2cc(-c3noc(C)n3)ccc2C)CC1`, the figure is 88% (inactive); as for `CC(C)Oc1ccc(C2CC(=O)N(C)C2=O)cc1` (stereo not drawn), 82% (inactive); as for `Cc1ccc(CN(C(=O)COc2ccccc2Cl)c2ccccn2)o1`, 59% (inactive). In the case of `CC(=O)c1ccc(NC(=O)c2ccc(-c3ccc(Cl)cc3)o2)cc1` it was 92% (inactive); in that of `Cc1ccccc1C1=CCN(c2ncc(NC(=O)c3ccc(Cl)cc3)cc2C(=O)O)CC1`, 95% (inactive). On to `Cc1ccc(CNc2ncnc3c2nnn3C)cc1`, for which the survival was 58% (inactive). For `COc1ccc(-c2nc(C)c(CCNC(=O)C(=O)Nc3ccccc3F)s2)cc1`, the survival is 115% (inactive). In the case of `Cc1cc(C)c2[nH]c(=O)c(CN(Cc3ccco3)C(=S)NCCCN3CCOCC3)cc2c1` it was 78% (inactive); in that of `Cc1ccc(NC(=O)c2ccco2)cc1NC(=O)CSc1ncnc2sc3c(c12)CCC3`, 54% (inactive). As for `COC(=O)CN1C(=O)CSc2ccc(S(=O)(=O)Nc3c(C)cc(C)cc3C)cc21`, the figure is 101% (inactive); as for `COc1ccc2c(C)cc(SCC(=O)Nc3nsc(-c4ccccc4C)n3)nc2c1`, 35% (active); as for `CCOC(=O)Cn1c(=O)n(CC2CCCO2)c2nc(-c3ccc(CC)cc3)nc(C(N)=O)c21` (stereo not drawn), 72% (inactive). In the case of `C=CCNc1nc(Cl)nc(Cl)n1` it was 99% (inactive).

Take `COc1cc(NC(=O)c2ncn(-c3ccccc3)n2)cc(OC)c1`: the survival is 63% (inactive). For `Cc1ccc2nc(-c3ccc(Cl)cc3)cc(C(=O)OCC(=O)c3ccccc3)c2c1`, the survival was 58% (inactive). In the case of `O=C(NCc1ccccc1)C1CCN(C(=O)NCc2ccccc2)CC1` it was 90% (inactive). In the case of `O=C(NC1CCCCC1)c1cccs1` it was 107% (inactive); in that of `OCc1nc2ccccc2n1Cc1ccccc1Cl`, 74% (inactive).

As to `Cc1cccc(N2CCN(C(=O)Cc3c(C(=O)O)c(C)cn3C)CC2)c1C`, the survival was 96% (inactive). As for `COc1ccc(-c2cn(-c3ccc(C)cc3)c(S(=O)(=O)CC(=O)Nc3ccc(F)cc3)n2)cc1`, the figure is 150% (inactive); as for `Cc1ccc(C(=O)Nc2ccc(-n3c(C)nc4ccccc4c3=O)cc2)cc1[N+](=O)[O-]`, 117% (inactive); as for `CC(C)(C)c1ccc(OCC(=O)NC(Cc2c[nH]c3ccccc23)C(=O)O)cc1` (stereo not drawn), 56% (inactive). As for `CCC1=Nc2cc(C(=O)NC3CCCC3)ccc2Sc2ccc(Cl)cc21`, the survival was 58% (inactive). In the case of `Cc1cccc(N2CCN(C(=O)c3cnc4c(C)cccn4c3=O)CC2C)c1` (stereo not drawn) it was 32% (active).

On to `CCOC(=O)c1ccccc1NC(=O)c1sc2nc3n(c(=O)c2c1C)CCCC3`, for which the survival was 103% (inactive). As for `CC(=O)Nc1ccc(-n2cc3c(c2-c2ccc(C)cc2)c(=O)n(C)c(=O)n3C)cc1`, the figure is 92% (inactive); as for `CCC(CC)C(=O)Nc1ccc(C(=O)OCc2cc(=O)n3nc(C4CC4)sc3n2)cc1`, 80% (inactive); as for `O=C(Nc1ccc(S(=O)(=O)N(Cc2ccccc2)c2ccccc2)cc1)c1ccccc1F`, 58% (inactive). In the case of `O=C(Cn1c(-c2cccs2)cc2ccccc21)NCCCN1CCN(c2ccccc2F)CC1` it was 69% (inactive); in that of `Cn1cc(CN(C(=O)Nc2ccccc2)C2CCCCC2)c2ccccc21`, -14% (active). Regarding `Cc1ccccc1NC(=O)CCn1nc(-c2ccc(Cl)cc2)c2ccccc2c1=O`, the survival is 95% (inactive). Take `CCCS(=O)(=O)Nc1cccc(-c2cn3ccsc3n2)c1`: the survival is 134% (inactive). With `Cc1ccc(S(=O)(=O)c2nc(-c3cccs3)oc2N2CCCCC2)cc1`, the survival is 39% (active). In the case of `CCN1CCc2c(sc(NC(=O)c3ccc(S(=O)(=O)N(CCOC)CCOC)cc3)c2C(N)=O)C1` it was 69% (inactive); in that of `CC(=O)Nc1cc(NC(C)=O)cc(-c2nc3ccccc3[nH]2)c1`, 83% (inactive). Regarding `CCC(C(=O)NCCc1ccc(SC)cc1)n1nc(C)c2c(C)n(-c3ccc(C)cc3)nc2c1=O` (stereo not drawn), the survival is 80% (inactive).

Take `CCN(C(=O)CSc1nc(-c2ccccc2)no1)c1ccccc1`: the survival is 79% (inactive). With `Cc1ccc2c(c1)NC(=O)C(CC(=O)Nc1ccccc1Cl)O2` (stereo not drawn), the survival is 77% (inactive). As for `COc1ccc2c(c1)N(C)/C(=C1/SC(=Nc3ccc(C)cc3)N(C)C1=O)S2`, the figure is 102% (inactive).

`Cc1ccc(CN2C(=O)CN(C3CCCCCC3)C(=O)C2c2ccc(F)cc2)cc1` (stereo not drawn): the survival is 6% (active).

Turning to `CCOC(=O)c1ccc2c(c1)sc1nc(-c3ccc(OCC)cc3)cn12`, the survival was 44% (active). In the case of `COc1ccc(C(=O)/C=C/c2cn(CC(O)CN3CCc4ccccc43)c3ccccc23)cc1OC` (stereo not drawn) it was 68% (inactive); in that of `Cc1ccc(NC(=O)N2CCc3cc(S(=O)(=O)N4CCC(C)CC4)ccc32)cc1`, 96% (inactive). In the case of `Cc1ccc(NC(=O)CCc2nc3cccnc3n2-c2ccccc2)cc1` it was 80% (inactive). For the compound `COc1ccccc1C(=O)Nc1cccc(C(=O)OCc2cc(=O)n3ccsc3n2)c1`, the survival is -4% (active).

Turning to `CCN(CC)C(=O)c1sc2c(c1C)c(=O)n(-c1ccc(Cl)c(Cl)c1)c(=O)n2Cc1ccccc1C#N`, the survival is 83% (inactive). As for `CCn1cc(C(=O)NCc2ccc(Cl)cc2)c(=O)c2cc(S(=O)(=O)N(C)C3CCCCC3)ccc21`, the figure is 70% (inactive); as for `Cc1nc2c(c(C)nn2-c2ccccc2)c(C)c1CCC(=O)NCCc1ccccc1`, 58% (inactive); as for `COc1cccc(OC(=O)CSc2nnc(-c3ccc4c(c3)OCO4)o2)c1`, 59% (inactive). As for `O=S(=O)(Nc1ccc(F)c(Cl)c1)c1ccc(Br)s1`, the survival was 10% (active). For the compound `CCc1nc(-c2cc(S(=O)(=O)N3CCN(c4ccccc4OC)CC3)ccc2OC)no1`, the survival was 42% (active). As for `COc1ccc(-c2nc(CSCC(=O)NCCc3ccc(C)cc3)c(C)o2)cc1OC`, the figure is 56% (inactive).

With `CCn1c(C(=O)NCc2cccc(Br)c2)cc2oc3ccccc3c21`, the survival is 50% (inactive). In the case of `CCCSc1ncnc2c1c(-c1ccccc1)cn2-c1ccccc1OC` it was 2% (active); in that of `CCOc1ccc(-n2nc3ccc(NC(=O)c4cccc(F)c4)cc3n2)cc1`, 84% (inactive). In the case of `Cc1cc(OCCn2c(CCNC(=O)C3CCCCC3)nc3ccccc32)ccc1Cl` it was 87% (inactive). As for `CCN(CC)c1ccc(C(=O)N2CCC(c3ccncc3)CC2)cc1`, the figure is 88% (inactive).
